# Assay results: the supplement of paper PMC10849652
# Targets with a hit are over-represented here; the source holds about 7,900 in all. About 0.6% of all pairs of compound and target were hits. Unmarked numbers belong to inactive results.
# Assays:
# Assay in all cases: log2 fold change, soluble protein after heating vs DMSO (PISA); higher = thermal stabilisation; K562 cells, 10 uM, 30 min; active = over 0.2 and 3.5 SD of the protein, either way, in both replicates (recomputed)
# [1] = compound: CS(=O)(=O)c1ccc(-c2cnc(N)c(C(=O)Nc3ccccc3)n2)cc1
# Method in brief: (§1)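 Values are thermal stability changes relative to control samples and are taken from duplicates. They are stated as log2 fold changes. Before quantification by TMTpro 16plex LC-MS/MS with equalised channel sums, K562 cells at 2×10^6 cells/mL were treated with 10 μM compound for 30 min, heated in aliquots for 3 min across 48°C-58°C, pooled, extracted in PBS with 0.5% NP-40 at 4°C, and centrifuged at 21,000xg for 90 min to give the soluble supernatant.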
# crizotinib = compound: C[C@@H](Oc1cc(-c2cnn(C3CCNCC3)c2)cnc1N)c1c(Cl)ccc(F)c1Cl [crizotinib]
# Method in brief: as §1
# [2] = compound: C[C@@H]1COCCN1C2=NC(=NC(=C2)C3(CC3)S(=O)(=O)C)C4=C5C=CNC5=CC=C4
# Method in brief: as §1
# [3] = compound: C[C@H](C1=CC=C(C=C1)C(=O)NC2=C3C=CNC3=NC=C2)N
# Method in brief: as §1
# duvelisib = compound: C[C@H](Nc1ncnc2nc[nH]c12)c1cc2cccc(Cl)c2c(=O)n1-c1ccccc1 [duvelisib]
# Method in brief: as §1
# gandotinib = compound: Cc1cc(Nc2cc(CN3CCOCC3)c3nc(C)c(Cc4ccc(Cl)cc4F)n3n2)n[nH]1 [gandotinib]
# Method in brief: as §1
# tozasertib = compound: Cc1cc(Nc2cc(N3CCN(C)CC3)nc(Sc3ccc(NC(=O)C4CC4)cc3)n2)n[nH]1 [tozasertib]
# Method in brief: as §1
# [4] = compound: Cc1cc(SCc2sc(-c3ccc(C(F)(F)F)cc3)nc2C)ccc1OCC(=O)O
# Method in brief: as §1
# doramapimod = compound: Cc1ccc(-n2nc(C(C)(C)C)cc2NC(=O)Nc2ccc(OCCN3CCOCC3)c3ccccc23)cc1 [doramapimod]
# Method in brief: as §1
# ispinesib = compound: Cc1ccc(C(=O)N(CCCN)[C@@H](c2nc3cc(Cl)ccc3c(=O)n2Cc2ccccc2)C(C)C)cc1 [ispinesib]
# Method in brief: as §1
# bafetinib = compound: Cc1ccc(NC(=O)c2ccc(CN3CC[C@H](N(C)C)C3)c(C(F)(F)F)c2)cc1Nc1nccc(-c2cncnc2)n1 [bafetinib]
# Method in brief: as §1
# [5] = compound: Cc1cccc(CC(=O)N2CCc3c2ccc(-c2cn(C)c4ncnc(N)c24)c3F)n1
# Method in brief: as §1
# nilotinib = compound: Cc1cn(-c2cc(NC(=O)c3ccc(C)c(Nc4nccc(-c5cccnc5)n4)c3)cc(C(F)(F)F)c2)cn1 [nilotinib]
# Method in brief: as §1
# [6] = compound: Cc1nc(Nc2n[nH]c3c2CN(C(=O)N[C@H](CN(C)C)c2ccccc2)C3(C)C)c2sccc2n1
# Method in brief: as §1
# dasatinib = compound: Cc1nc(Nc2ncc(C(=O)Nc3c(C)cccc3Cl)s2)cc(N2CCN(CCO)CC2)n1 [dasatinib]
# Method in brief: as §1
# [7] = compound: Cc1ncc(-c2ccnc(Nc3ccc(S(C)(=O)=O)cc3)n2)n1C(C)C
# Method in brief: as §1
# [8] = compound: Cn1cc(-c2ccc3c(c2)CCN3C(=O)Cc2cccc(C(F)(F)F)c2)c2c(N)ncnc21
# Method in brief: as §1
# [9] = compound: Cn1cc(-c2ccc3nnc(C(F)(F)c4ccc5ncccc5c4)n3n2)cn1
# Method in brief: as §1
# tipifarnib = compound: Cn1cncc1[C@@](N)(c1ccc(Cl)cc1)c1ccc2c(c1)c(-c1cccc(Cl)c1)cc(=O)n2C [tipifarnib]
# Method in brief: as §1
# mubritinib = compound: FC(F)(F)c1ccc(/C=C/c2nc(COc3ccc(CCCCn4ccnn4)cc3)co2)cc1 [mubritinib]
# Method in brief: as §1
# Sequence of UniProt Q9UEU0 (Q9UEU0 whole entry, looked up): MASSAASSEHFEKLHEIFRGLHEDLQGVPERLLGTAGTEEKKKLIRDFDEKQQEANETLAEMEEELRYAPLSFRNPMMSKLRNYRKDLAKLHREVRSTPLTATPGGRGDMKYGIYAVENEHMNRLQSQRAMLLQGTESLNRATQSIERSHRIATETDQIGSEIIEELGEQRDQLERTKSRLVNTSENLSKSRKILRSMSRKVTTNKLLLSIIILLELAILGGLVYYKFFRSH
# Sequence of UniProt Q9H269 (Q9H269 whole entry, looked up): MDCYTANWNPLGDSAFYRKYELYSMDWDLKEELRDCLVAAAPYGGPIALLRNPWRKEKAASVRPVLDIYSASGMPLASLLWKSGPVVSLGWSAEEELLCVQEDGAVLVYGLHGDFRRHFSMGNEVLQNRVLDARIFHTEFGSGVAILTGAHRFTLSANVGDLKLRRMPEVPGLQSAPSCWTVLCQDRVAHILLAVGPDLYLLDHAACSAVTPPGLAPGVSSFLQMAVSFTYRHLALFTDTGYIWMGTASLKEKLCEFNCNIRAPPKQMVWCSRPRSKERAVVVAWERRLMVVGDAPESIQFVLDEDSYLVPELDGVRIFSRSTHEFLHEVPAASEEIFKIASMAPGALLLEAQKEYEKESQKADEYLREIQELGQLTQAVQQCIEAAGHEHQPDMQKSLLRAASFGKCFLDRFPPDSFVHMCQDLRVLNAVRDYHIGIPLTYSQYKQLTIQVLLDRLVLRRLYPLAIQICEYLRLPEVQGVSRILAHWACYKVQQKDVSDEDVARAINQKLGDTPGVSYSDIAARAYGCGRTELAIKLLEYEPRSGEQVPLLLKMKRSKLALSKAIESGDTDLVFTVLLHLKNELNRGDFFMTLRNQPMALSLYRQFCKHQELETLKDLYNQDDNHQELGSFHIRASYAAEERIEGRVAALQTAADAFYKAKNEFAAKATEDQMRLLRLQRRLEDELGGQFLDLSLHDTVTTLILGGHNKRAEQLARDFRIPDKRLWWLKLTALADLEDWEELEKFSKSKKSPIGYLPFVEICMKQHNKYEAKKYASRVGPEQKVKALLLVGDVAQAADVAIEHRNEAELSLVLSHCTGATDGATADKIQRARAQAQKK
# Sequence of UniProt P43897 (P43897 whole entry, looked up): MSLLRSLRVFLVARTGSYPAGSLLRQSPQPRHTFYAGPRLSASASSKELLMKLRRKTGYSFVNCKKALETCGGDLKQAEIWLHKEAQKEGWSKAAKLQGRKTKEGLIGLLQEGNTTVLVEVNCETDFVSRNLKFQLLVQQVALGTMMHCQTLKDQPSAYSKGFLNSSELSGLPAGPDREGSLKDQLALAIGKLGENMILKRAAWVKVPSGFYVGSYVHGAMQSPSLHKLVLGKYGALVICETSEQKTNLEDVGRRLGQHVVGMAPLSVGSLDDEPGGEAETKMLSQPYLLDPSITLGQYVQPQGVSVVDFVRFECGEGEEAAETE
# Sequence of UniProt Q15642 (Q15642 whole entry, looked up): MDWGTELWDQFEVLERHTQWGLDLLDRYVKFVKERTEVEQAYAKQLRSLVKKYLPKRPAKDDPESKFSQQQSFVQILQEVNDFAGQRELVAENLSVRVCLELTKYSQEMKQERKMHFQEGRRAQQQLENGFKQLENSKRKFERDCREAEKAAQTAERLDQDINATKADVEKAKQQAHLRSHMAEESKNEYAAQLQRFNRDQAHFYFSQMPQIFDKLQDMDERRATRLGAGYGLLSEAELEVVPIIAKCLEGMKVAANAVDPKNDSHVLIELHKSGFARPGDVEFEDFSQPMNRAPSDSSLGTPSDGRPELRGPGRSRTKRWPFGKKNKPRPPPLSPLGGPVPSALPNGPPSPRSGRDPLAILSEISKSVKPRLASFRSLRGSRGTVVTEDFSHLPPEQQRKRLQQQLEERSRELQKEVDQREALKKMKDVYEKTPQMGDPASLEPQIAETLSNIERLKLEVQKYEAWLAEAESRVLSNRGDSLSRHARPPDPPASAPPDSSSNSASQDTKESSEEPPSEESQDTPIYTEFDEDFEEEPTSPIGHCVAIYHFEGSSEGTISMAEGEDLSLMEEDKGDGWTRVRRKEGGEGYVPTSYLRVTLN
# Sequence of UniProt Q99757 (Q99757 whole entry, looked up): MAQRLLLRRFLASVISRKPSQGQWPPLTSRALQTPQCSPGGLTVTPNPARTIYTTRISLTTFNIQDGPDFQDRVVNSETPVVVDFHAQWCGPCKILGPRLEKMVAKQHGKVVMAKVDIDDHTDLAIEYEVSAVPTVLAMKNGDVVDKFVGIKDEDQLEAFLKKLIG
# Sequence of UniProt Q9BV38 (Q9BV38 whole entry, looked up): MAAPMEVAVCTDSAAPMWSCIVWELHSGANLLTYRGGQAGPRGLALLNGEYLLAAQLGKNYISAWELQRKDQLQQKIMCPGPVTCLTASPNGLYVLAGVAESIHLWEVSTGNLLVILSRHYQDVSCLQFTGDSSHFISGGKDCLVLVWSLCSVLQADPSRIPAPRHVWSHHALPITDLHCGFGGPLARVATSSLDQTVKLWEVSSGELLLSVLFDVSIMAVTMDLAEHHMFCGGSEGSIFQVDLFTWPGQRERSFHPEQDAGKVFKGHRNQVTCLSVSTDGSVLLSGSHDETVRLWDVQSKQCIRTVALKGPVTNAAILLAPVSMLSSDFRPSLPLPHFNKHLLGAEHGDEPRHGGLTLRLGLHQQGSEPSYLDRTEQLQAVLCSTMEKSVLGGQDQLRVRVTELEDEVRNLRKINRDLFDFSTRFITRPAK
# Sequence of UniProt P28908 (P28908 whole entry, looked up): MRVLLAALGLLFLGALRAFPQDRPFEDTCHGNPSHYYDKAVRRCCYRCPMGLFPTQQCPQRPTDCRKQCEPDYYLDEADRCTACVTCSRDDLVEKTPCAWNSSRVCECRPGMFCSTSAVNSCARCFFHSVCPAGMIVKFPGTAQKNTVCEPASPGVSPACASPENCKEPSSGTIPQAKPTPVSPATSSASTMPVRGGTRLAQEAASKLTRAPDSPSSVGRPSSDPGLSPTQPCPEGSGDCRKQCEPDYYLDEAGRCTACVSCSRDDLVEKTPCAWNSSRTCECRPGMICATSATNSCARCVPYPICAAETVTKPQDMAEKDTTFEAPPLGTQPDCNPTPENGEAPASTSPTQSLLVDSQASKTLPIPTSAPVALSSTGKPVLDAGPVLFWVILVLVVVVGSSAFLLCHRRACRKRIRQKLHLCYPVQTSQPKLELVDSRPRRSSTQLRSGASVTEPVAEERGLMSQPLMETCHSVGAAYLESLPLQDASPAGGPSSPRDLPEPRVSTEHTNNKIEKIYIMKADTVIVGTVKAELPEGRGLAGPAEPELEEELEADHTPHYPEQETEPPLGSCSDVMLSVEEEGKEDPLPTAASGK
# Sequence of UniProt O43617 (O43617 whole entry, looked up): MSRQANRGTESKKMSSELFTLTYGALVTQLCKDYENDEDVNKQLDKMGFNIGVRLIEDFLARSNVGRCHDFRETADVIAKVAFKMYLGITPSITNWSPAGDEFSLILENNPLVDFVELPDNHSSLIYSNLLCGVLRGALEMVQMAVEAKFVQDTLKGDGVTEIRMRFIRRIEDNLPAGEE
# Sequence of UniProt Q16881 (Q16881 whole entry, looked up): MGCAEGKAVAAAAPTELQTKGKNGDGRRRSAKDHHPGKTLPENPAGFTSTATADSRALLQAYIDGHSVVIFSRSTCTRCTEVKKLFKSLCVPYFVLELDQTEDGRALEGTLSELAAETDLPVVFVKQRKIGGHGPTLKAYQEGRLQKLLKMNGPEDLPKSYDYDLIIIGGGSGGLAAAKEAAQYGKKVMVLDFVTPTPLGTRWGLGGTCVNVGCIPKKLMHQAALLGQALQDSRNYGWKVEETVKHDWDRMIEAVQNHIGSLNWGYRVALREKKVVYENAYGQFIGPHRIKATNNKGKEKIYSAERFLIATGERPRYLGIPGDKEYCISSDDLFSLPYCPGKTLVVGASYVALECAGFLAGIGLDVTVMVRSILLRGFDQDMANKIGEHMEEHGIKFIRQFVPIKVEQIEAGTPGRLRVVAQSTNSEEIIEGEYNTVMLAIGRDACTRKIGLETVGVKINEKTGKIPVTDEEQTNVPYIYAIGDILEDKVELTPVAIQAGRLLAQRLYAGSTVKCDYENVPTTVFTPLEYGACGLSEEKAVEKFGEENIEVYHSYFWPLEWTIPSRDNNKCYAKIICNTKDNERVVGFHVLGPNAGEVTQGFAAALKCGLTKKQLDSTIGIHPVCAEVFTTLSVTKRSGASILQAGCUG
# Sequence of UniProt P07951 (P07951 whole entry, looked up): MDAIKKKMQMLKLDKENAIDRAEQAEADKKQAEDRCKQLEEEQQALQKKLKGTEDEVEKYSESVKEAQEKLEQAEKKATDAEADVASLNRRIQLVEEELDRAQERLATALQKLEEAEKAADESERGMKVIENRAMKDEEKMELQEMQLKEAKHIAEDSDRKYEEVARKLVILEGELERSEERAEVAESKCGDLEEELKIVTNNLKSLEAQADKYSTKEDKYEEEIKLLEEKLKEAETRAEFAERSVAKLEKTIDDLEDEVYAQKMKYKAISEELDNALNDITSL
# Sequence of UniProt P57081 (P57081 whole entry, looked up): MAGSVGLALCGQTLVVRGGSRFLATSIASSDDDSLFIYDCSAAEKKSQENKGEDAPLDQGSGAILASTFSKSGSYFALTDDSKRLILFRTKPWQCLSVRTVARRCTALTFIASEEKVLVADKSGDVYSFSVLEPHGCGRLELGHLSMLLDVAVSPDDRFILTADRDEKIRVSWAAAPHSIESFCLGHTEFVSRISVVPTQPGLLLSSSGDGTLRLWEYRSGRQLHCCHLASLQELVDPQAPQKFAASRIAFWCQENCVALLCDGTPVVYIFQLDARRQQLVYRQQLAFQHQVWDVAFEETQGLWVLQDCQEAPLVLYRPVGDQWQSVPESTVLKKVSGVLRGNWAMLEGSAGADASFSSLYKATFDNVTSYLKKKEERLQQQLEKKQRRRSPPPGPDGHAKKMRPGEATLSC
Target,log2 fold change [1],log2 fold change (crizotinib),log2 fold change [2],log2 fold change [3],log2 fold change (duvelisib),log2 fold change (gandotinib),log2 fold change (tozasertib),log2 fold change [4],log2 fold change (doramapimod),log2 fold change (ispinesib),log2 fold change (bafetinib),log2 fold change [5],log2 fold change (nilotinib),log2 fold change [6],log2 fold change (dasatinib),log2 fold change [7],log2 fold change [8],log2 fold change [9],log2 fold change (tipifarnib),log2 fold change (mubritinib)
"WASHC2C, A0A096LPC5",-0.078,-0.363,0.031,0.025,0.15,0.189,0.007,-0.053,0.02,-0.135,-0.144,-0.335,0.093,-0.101,0.13,-0.003,-0.016,-0.082,0.283,0.123
UBA6,0.05,0.024,0.047,-0.017,-0.007,-0.039,0.05,0.078,-0.038,0.014,0.009,0.036,0.062,-0.137,-0.035,-0.024,0.016,-0.024,-0.075,0.228 (active)
WDR4 (UniProt P57081),0.085,-0.038,-0.024,-0.121,0.014,0.049,-0.007,0.017,0.023,0.075,0.455 (active),-0.06,0.009,0.005,-0.013,-0.003,0.068,-0.061,-0.132,0.031
TXNRD1 (UniProt Q16881),0.075,-0.043,0.079,-0.053,0.047,-0.045,-0.036,-0.007,-0.028,-0.009,-0.012,-0.011,0.097,-0.013,-0.013,-0.002,0.067,0.021,-0.107,0.225 (active)
TXN2 (UniProt Q99757),-0.001,0.128,-0.047,-0.317 (active),0.031,0.105,0.009,-0.026,-0.034,0.028,-0.105,-0.104,0.034,-0.005,0.083,-0.048,0.227,0.013,0.059,0.009
TRIP10 (UniProt Q15642),0.08,-0.009,-0.085,-0.026,0.005,0.044,-0.003,0.038,-0.036,-0.021,-0.042,0.05,0.098,-0.017,-0.06,-0.021,0.045,0.024,-0.01,0.048
TPM2 (UniProt P07951),-0.016,-0.012,-0.167,-0.29,-0.131,-0.046,0,-0.117,0.059,0.122,0.034,0.003,0.126,-0.097,0.072,0.064,-0.019,-0.015,0.086,0.025
WDR18 (UniProt Q9BV38),-0.023,-0.008,-0.022,-0.102,-0.012,-0.021,0.022,-0.009,0.026,0.027,-0.031,0.05,-0.059,-0.024,0,-0.048,0.029,-0.016,-0.018,0.022
VTI1B (UniProt Q9UEU0),0.022,-0.089,0.025,0.032,-0.045,0.039,0.005,-0.077,0.084,-0.41 (active),-0.064,-0.177,0.013,0.015,-0.011,0.027,0,0.037,0.085,-0.055
TUT4 (UniProt Q5TAX3),0.069,0.075,-0.286,0.095,0.166,0.024,0.044,0.195,-0.003,-0.124,-0.281,0.074,-0.153,0.01,-0.105,-0.116,-0.097,-0.066,-0.049,-0.01
TNFRSF8 (UniProt P28908),0.051,0.15,0.009,-0.073,0.027,0.012,-0.05,-0.063,-0.011,0.029,0.01,-0.089,0.074,-0.049,0.032,0.043,0.014,0.032,0.042,0.069
TMEM263 (UniProt Q8WUH6),0.03,-0.717 (active),-0.029,0.018,-0.007,-0.385,-0.019,0.046,-0.075,-0.936 (active),-0.434,0.037,-0.079,-0.027,-0.249,0.124,-0.011,0.02,-0.182,0.054
TMEM161B (UniProt Q8NDZ6),0.026,-0.096,0.004,0.002,0.128,-0.156,0.063,0.11,-0.024,-0.055,-0.01,0.073,-0.148,-0.018,-0.273 (active),-0.046,-0.08,0.103,-0.043,0.036
TRAPPC3 (UniProt O43617),-0.003,0.002,0.074,-0.006,0.06,-0.048,0.028,0.017,-0.008,-0.023,-0.033,0.003,-0.007,-0.023,-0.021,-0.001,0.025,0.041,-0.047,0.035
VPS16 (UniProt Q9H269),0.035,-0.105,-0.09,0.08,0.023,-0.163,0.033,0.092,0.085,-0.239,0.041,0.178,-0.038,-0.071,-0.14,-0.022,-0.039,0.04,-0.078,0.083
TSFM (UniProt P43897),-0.083,0.171,0.152,-0.104,0.044,-0.083,-0.033,0.095,-0.095,0.398 (active),0.091,-0.087,0.062,-0.217,-0.143,0.039,0.033,0.033,0.013,-0.36 (active)
